In PubChem BioAssay AID623992 (NMMLSC, 2012):
Measured potencies and affinities stand elsewhere. Active and inactive are the calls of the source.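 How the source made its calls: active means compounds whose fitted half-maximal effective concentration for blocking dye efflux is below 100 µM; inactive means the rest.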

target: Benomyl/methotrexate resistance protein (Candida albicans) (UniProt P28873); experiment: CaMdr1 efflux pump inhibitor potency, dose response, singleplex, Cherry Pick2 set (AID 623992); settings: S. cerevisiae AD/CaMDR1, Nile Red efflux, flow cytometry; series mostly up to 100 µM
Sequence (P28873 whole entry, looked up): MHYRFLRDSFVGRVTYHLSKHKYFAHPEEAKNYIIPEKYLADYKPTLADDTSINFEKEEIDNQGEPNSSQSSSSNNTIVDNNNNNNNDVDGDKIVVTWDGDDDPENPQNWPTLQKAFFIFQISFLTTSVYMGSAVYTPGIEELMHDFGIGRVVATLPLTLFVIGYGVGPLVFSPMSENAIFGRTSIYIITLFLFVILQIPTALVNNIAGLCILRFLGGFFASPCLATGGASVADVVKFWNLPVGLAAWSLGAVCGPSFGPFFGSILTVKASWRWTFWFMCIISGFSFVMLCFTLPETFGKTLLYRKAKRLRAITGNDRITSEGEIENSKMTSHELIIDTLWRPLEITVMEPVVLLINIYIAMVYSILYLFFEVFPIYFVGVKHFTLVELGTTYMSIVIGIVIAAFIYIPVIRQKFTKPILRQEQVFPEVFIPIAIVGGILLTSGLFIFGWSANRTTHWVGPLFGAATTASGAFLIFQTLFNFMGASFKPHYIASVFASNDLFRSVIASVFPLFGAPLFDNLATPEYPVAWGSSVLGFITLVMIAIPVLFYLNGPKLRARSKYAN

outcome, inactive:
COc1ccc(-c2sc3ccccc3c2-c2ccc(OCCN(C)C)cc2)cc1
O=C(Nc1ccccc1)C1=C[C@H](c2ccccc2)C[C@H](OCCCCO)O1
NS(=O)(=O)c1ccc(N2N=C(c3ccccc3)CC2c2ccc(Br)cc2)cc1 (stereo not given)
Cc1ccc(CN2C(=O)C(CC(C)C)Nc3ncnc(N4CCN(c5ccccc5)CC4)c32)cc1 (stereo not given)
Cc1cc(C)c2sc(N(CCCN(C)C)C(=O)c3ccc(Br)s3)nc2c1
Cc1ccc(-c2c[n+](CC(=O)N3c4ccccc4Sc4ccccc43)c3n2CCC3)cc1
O=C(c1ccc2c(c1)OCO2)N1CCC2(CC1)Oc1ccc(F)cc1C(=O)C21CC(c2ccc(Cl)cc2)=NO1 (stereo not given)
Cc1cccc(C2CC(c3ccccc3)=NN2c2ccc(S(N)(=O)=O)cc2)c1 (stereo not given)
COc1cc(OC)c2ccc(=O)oc2c1C(CCN1CCCC(C)C1)c1ccc(N(C)C)cc1 (stereo not given)
Cc1ccc2sc(N(CCCN(C)C)C(=O)c3ccc(Br)s3)nc2c1C
COc1cccc(-c2sc3ccc(OC)cc3c2-c2ccc(OCCN3CCOCC3)cc2)c1
COc1cc(OC)c2ccc(=O)oc2c1C(CCN1CCCC1)c1ccc(N(C)C)cc1 (stereo not given)
COc1ncccc1C(=O)NC1CCCc2c1cnn2-c1cc(C)cc(C)c1 (stereo not given)
CCN(CC)CCC(c1ccc(N(C)C)cc1)c1c(OC)cc(OC)c2ccc(=O)oc12 (stereo not given)
O=C(C1CCCN(c2ncnc3c2nc2n3CCCCC2)C1)N1CCN(c2ccccc2)CC1 (stereo not given)
